Source: PubChem
JMJD2E inh: inhibitors of human JMJD2E histone demethylase; B2RXH2; JMJD2E catalytic domain, FDH-coupled NADH fluorescence (FDH is formaldehyde dehydrogenase); Potency, µM (doses to about 57.1 µM), inactives show top-dose activity change, negative = inhibition, most hits filed as inhibitors; 230,000 compounds, 1.6% hits; active means well fitted inhibition curve with a large enough effect, not every such curve was filed as active; inconclusive means small, poorly fitted or top-dose-only effect, or another doubt; inactive means no such curve, though single readings can be large or run the other way;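 further: potency means the concentration at half of the fitted maximal effect; 0% = wells with enzyme and -100% = buffer wells without enzyme; nearly all actives have a fitted effect of over 50% in size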
Six1-Eya2 inh: blocks human Six1 binding to Eya2 | Q15475+O00167 | AlphaScreen GST-Six1/His-Eya2 binding, biochemical; stronger effect = lower value | activity change, % (test concentration not listed) | 360,000 compounds, 0.56% hits | AID 651725; in the data active means activity change below about -65%; inconclusive means mostly about -30% to -63%
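Compounds are tested against tagged Six1 and Eya2 proteins bridged by glutathione donor and nickel acceptor beads; after a one-hour incubation at 37 °C without light, AlphaScreen emission is recorded.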
Anesthetic bind: candidate novel general anesthetic via apoferritin binding; P02791; apoferritin/1-aminoanthracene competitive binding, fluorescence; Potency, µM (top dose mostly 77.5 µM), for the others: at the top dose activity change, negative = displacement, actives largely listed as inhibitors; 350,000 compounds, 0.074% hits; AID 485281; further: potency means the concentration at half of the fitted maximal effect; nearly all actives have a fitted effect of over 20% in size
Target sequence (P02791 2-175 limits assumed): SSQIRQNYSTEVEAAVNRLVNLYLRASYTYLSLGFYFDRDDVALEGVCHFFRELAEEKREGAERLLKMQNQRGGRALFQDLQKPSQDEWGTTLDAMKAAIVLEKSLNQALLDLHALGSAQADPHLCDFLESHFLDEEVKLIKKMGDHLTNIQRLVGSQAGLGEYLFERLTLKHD
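In PBS, apoferritin at 10 uM is loaded with 1-AMA from a 50% saturated solution. After 10 min of compound exposure at ambient temperature, reduced 535 nm fluorescence indicates probe displacement.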
CtBP-E1A blk: CtBP/E1A binding inhibition. AlphaScreen GST-E1A/His-CtBP binding, 1536-well; stronger effect = lower value. activity change, % (concentration not given with the values). 340,000 compounds, 0.49% hits; in the data active means activity change below about -65%; inconclusive means mostly about -30% to -63%
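Homogeneous bead-based format: GST-tagged E1A captured on glutathione donor beads, His-tagged CtBP on nickel acceptor beads; compounds precede bead addition by 2 h at 37 °C.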
Eya2 inh: inhibitors of human Eya2 phosphatase activity; O00167; recombinant Eya2, OMFP fluorescence dephosphorylation (OMFP is methylfluorescein phosphate); Potency, µM (highest dose often 76.9 µM), for the others: at the top dose activity, negative = inhibition, usual class: inhibitors; 330,000 compounds, 0.006% hits; AID 488837; further: potency means the concentration at half of the fitted maximal effect
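Eya2 (0.2 uM) preincubated 10 min at ambient with compound, then OMFP substrate added at 50 uM; 10 min reaction in 50 mM HEPES pH 7.5, 50 mM NaCl, 5 uM MgCl2, 0.05% BSA, 1 mM DTT. Fluorescence read at Ex 485/Em 525 nm.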
GALK inh: inhibitors of human galactokinase; 270,000 compounds, 0.007% hits; AID 1868; Potency, µM (series often up to 57.5 µM), inactives show top-dose activity change, negative = inhibition, usual class: inhibitors; Purified GALK, Kinase-Glo residual ATP luminescence; P51570; further: potency means the concentration at half of the fitted maximal effect
Target sequence (P51570 whole entry, looked up): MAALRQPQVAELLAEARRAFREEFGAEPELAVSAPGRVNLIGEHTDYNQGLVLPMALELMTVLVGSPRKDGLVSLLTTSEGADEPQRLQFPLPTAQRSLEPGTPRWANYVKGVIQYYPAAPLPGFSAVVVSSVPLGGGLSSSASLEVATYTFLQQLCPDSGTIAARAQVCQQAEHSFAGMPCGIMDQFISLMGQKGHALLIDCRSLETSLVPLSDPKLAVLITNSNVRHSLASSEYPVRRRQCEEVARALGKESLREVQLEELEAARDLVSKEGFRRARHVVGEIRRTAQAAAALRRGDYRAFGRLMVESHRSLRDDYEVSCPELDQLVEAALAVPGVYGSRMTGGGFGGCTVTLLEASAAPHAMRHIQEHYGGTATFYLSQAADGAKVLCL
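Galactose (100 uM) and ATP (35 uM) were turned over by 5 nM GALK for 1 h at RT. Kinase-Glo Plus then converted the remaining ATP into a luminescent signal.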
* = called active by the depositor; ? = inconclusive; / = not tested or not shown; ! = repeats disagree; [ ] = another dose, or the depositor's remark. Many of the other results were omitted from the sample, so hits are more common in it than they were. Unless noted, the call rests on the fitted dose curve; in most records, active means well fitted curve in the direction sought with a large enough effect; inconclusive means small, poorly fitted or top-dose-only effect, or another doubt; inactive means no such curve, though single readings can be large; an effect the other way counts as inactive or inconclusive. Unless noted, on the % scale 0 is the no-effect control and ±100 the full control effect.

SMILES	JMJD2E inh	Six1-Eya2 inh	Anesthetic bind	CtBP-E1A blk	Eya2 inh	GALK inh
C(=C\c1ccccc1)/CN1CCN(CCOC(c2ccccc2)c2ccccc2)CC1	/	/	-6%	/	/	/
Cc1c(O)c(=O)ccn1C	7.9µM*	-12	2%	-2	1%	0%
C[C@@H](Cc1cccc(C(F)(F)F)c1)NCCCc1ccccc1	-3%	/	/	/	/	/
CNc1ccc2oc(C[C@@H]3OC4(CC[C@@H]3C)O[C@H]([C@@H](C)C(=O)c3ccc[nH]3)[C@H](C)C[C@H]4C)nc2c1C(=O)O (stereo not given in full)	/	/	58%	/	/	/
CN1CC[C@@]2(C)c3cc(O)ccc3N(C)[C@@H]12	6.3µM*	-1	/	?	/	/
OCCNc1c2c(nc3ccccc13)CCCC2	7%	-3	-10%	0	-6%	-1%
O=C1OC(=O)C2C3CCC(O3)C12 (stereo not given)	22µM*!	/	/	/	7%	/
CCCCc1ccc(C(=O)O)nc1	10µM*	-87*	3%[29.3 µM]	-68*	11%	/
CCCOc1ccc(C(=O)Nc2ccc(-c3cc4ccccc4oc3=O)c(C)c2)cc1	/	/	37%	/	/	/
Cc1nc2c(=O)n(C)c(=O)nc-2n(C)n1	2%	-20	2%	-3	35µM*	?
COc1ccc(C(=O)NCCn2cc(SCc3ccc(C(F)(F)F)cc3)c3ccccc32)cc1OC	/	/	54%	/	/	/
CCCCC(=O)N/N=C/c1c(O)n(CC)c(=S)[nH]c1=O	?	-78*	7%	0	6%	1%
CN1CCN(c2ccc([N+](=O)[O-])c3no[n+]([O-])c23)CC1	14µM*	3	5%	-1	?	0%
CCCCC(=O)N/N=C/c1c(O)n(CCc2ccc(OC)c(OC)c2)c(=O)[nH]c1=O	22µM*	5	4%	-8	9%	1%
COC1CCCCC1NCCc1ccccc1 (stereo not given)	16µM*	5	-6%	6	0%	0%
COc1ccc(CNC(=O)Cn2c(SCC(=O)Nc3ccc(C)c(C)c3)nc3ccccc32)cc1	/	/	38%	/	/	/
NC(Cc1ccc(N(CCCl)CCCl)cc1)C(=O)O (stereo not given)	20µM*!	/	/	/	1%	/
C=Cn1ccnc1P(=S)(c1nccn1C=C)c1nccn1C=C	4%	?	-4%	-91*	8%	-1%
COc1ccc(CCNC(=O)c2ccc3c(c2)CCN3S(=O)(=O)c2ccc(C)cc2)cc1OC	/	/	77%	/	/	/
C[C@]12CC[C@@H]3c4ccc(O)cc4CC[C@H]3[C@@H]1C[C@@H](O)[C@@H]2O[C@@H]1O[C@H](C(=O)O)[C@@H](O)[C@H](O)[C@H]1O	22µM*	0	12%	1	-1%	4%
NC(Cn1ccc(=O)c(O)c1)C(=O)O (stereo not given)	?	/	4%	/	/	/
N#CC(C#N)=Cc1ccc(C=C(C#N)C#N)cc1	16µM*	-9	-1%	-2	-6%	/
CCCCN1C(=O)NC(=O)/C(=C/c2cnc(SC)nc2)C1=O	25µM*	3	?	3	3%	-1%
O=C(O)CC1OCC=C2CN3CCC45C6=CC(=O)C(=O)C([N+](=O)[O-])=C6NC4C1C2CC35 (stereo not given)	0.063µM*	20	-3%	?	2%	10µM*
O=C(Nc1ccccc1)c1ccccc1I	/	/	-14%	/	/	/
SMILES	JMJD2E inh	Six1-Eya2 inh	Anesthetic bind	CtBP-E1A blk	Eya2 inh	GALK inh
CC(=O)C1CCC2C3CCC4CC(C)(O)CCC4(C)C3CCC12C (stereo not given)	/	/	-6%	/	/	/
O=C(N/N=C/c1c(O)n(-c2ccccc2)c(=O)[nH]c1=O)c1ccncc1	?	?	0%	-18	1%	1%
CC(=O)Oc1c2c(c(CC=C(C)C)c3c1C(=O)C1=CC4CC5C(C)(C)OC(C/C=C(\C)C(=O)O)(C4=O)[C@]15O3)OC(C)(CCC=C(C)C)C=C2 (stereo not given in full)	-15%	/	?	/	/	/
N=C1/C(=C/c2ccc(OC(=O)c3ccco3)cc2)C(=O)N=C2SC=CN12	14µM*	?	-23%	-1	1%	0%
C=Cn1ccnc1P(=S)(c1ccn(C)c1)c1nccn1C=C	-7%	2	-10%	-8	1%	4%
O=C(N/N=C/c1c(O)n(-c2ccccc2)c(=S)[nH]c1=O)c1ccccc1	28µM*	-92*	-2%	-89*	-2%	/
CCn1c(O)c(C=NCc2ccccc2)c(=O)[nH]c1=S	0%	16	-6%	-2	-5%	-1%
CCCCC(=O)N/N=C/c1c(O)n(CCc2ccccc2)c(=O)[nH]c1=O	?	?	-3%	?	0%	4%
C=C1CC[C@H](O)C/C1=C/C=C1\CCC[C@]2(C)[C@H]1CC[C@H]2[C@@H](C)CCCC(C)C	2%[25.5 µM]	/	-2%[29.3 µM]	/	/	/
COc1ccc(CNCCc2c[nH]c3ccccc23)c(OC)c1OC	/	-8	-5%	-14	-20%	8%
O=C(N/N=C/c1c(O)n(CCC2=CCCCC2)c(=S)[nH]c1=O)c1ccccc1	?	-30	-16%	-28	-1%	/
CNc1ccc2nc3ccccc3[n+](C)c2c1	/	-75*	5%	/	-3%	6%
C[n+]1c2ccccc2nc2ccc(NCCO)cc21	/	-73*	-16%	-70*	-17%	5%
O=C(Oc1ccc2ccccc2c1)c1ccco1	-7%	15	?	16	-9%	4%
c1ccc2nc3ccccc3cc2c1	/	/	52%	/	/	/
C[C@]12CC[C@@H]3c4ccc(O)c(O)c4CC[C@H]3[C@@H]1CC[C@@H]2O	1.4µM*	-4	?	-6	-26%	6%
O=[N+]([O-])c1ccc(N(CCO)CCO)c2c1no[n+]2[O-]	/	-6	/	?	/	/
O=c1[nH]c(=S)n(C2CC2)c(O)c1C=NCc1ccc(F)cc1	-1%	1	-10%	-12	-11%	/
O=C1NC(=S)N(c2ccc(F)cc2)C(=O)/C1=C\c1ccoc1	?	-72*	3%	-9	5%	-19%
C[C@H](NC(=O)[C@@H](N)Cc1ccc(O)cc1)C(=O)NCC(=O)N(C)[C@@H](Cc1ccccc1)C(=O)NCCO	/	/	-8%	/	/	/
N#C/C(=C/c1ccc(O)c(O)c1)C(N)=S	/	/	/	/	5%	/
Cc1c(N=Nc2c(O)n(-c3ccc(Br)cc3)c(=O)[nH]c2=O)c(=O)n(-c2ccccc2)n1C	?	-92*	4%	-94*	12%	-1%
CCCCCCC(=O)N/N=C/c1c(O)n(CCCC)c(=S)[nH]c1=O	18µM*	?	-3%	?	-1%	10%
O=C1C=CC[C@@H]2[C@H]3CCCN4CCC[C@@H](CN12)[C@@H]34	-3%	/	/	/	/	/
CN1CCN2c3ccc(N)cc3CC3(C(=O)NC(=O)NC3=O)C2C1 (stereo not given)	4µM*	2	-3%	8	2%	/
O=c1[nH]c(O)c(N=Nc2cc([N+](=O)[O-])ccc2O)c(=O)[nH]1	165%	-78*	-10%	?	-2%	16%
CC(C)c1ccc(N2C(=O)NC(=O)/C(=C/c3cnc(-c4ccccc4)nc3)C2=O)cc1	8.9µM*	0	55%	0	18%	-1%
CCCCCCCCCOc1ccc2[nH]cc(CCN)c2c1	25µM*!	/	?	/	-7%	-1%
O=C1C2C3CCC(O3)C2C(=O)N1CCO (stereo not given)	-4%	-8	4%	-6	-2%	4%
O=C=NCCCCN=C=O	/	/	-3%	/	/	/
